Experimental data: publication PMC7826789 (International Journal of Molecular Sciences, 2021)

CC(C)COC(=O)c1ccc2c(c1)/C(=C/Nc1ccc(S(N)(=O)=O)cc1)C(=O)N2 [GW416981X]
Kinases covered (IKKE): IKKE

CNC(=O)c1c(F)cccc1Nc1nc(Nc2cc3c(cc2OC)CCN3C(=O)CN(C)C)nc2[nH]ccc12 [GSK1838705]
Kinases covered (IRR): IRR

CN(C)C(=O)/C(C#N)=C/c1ccc(-c2nc3cnc4[nH]ccc4c3n2C2CCCCC2)o1 [FM-381]
Kinases covered (JAK1): JAK1
Kinases covered (JAK3): JAK3

C[C@@H]1CCN(C(=O)CO)C[C@@H]1N(C)c1ncnc2[nH]ccc12 [PFE-PKIS 34]
Kinases covered (JAK3): JAK3

Cc1cc(NC(=O)c2cccc(NC(=O)/C=C/CN(C)C)c2)ccc1Nc1nccc(-c2cccnc2)n1 [JNK-IN-7]
Kinases covered (JNK1): JNK1
Kinases covered (JNK2): JNK2
